# Shown are actives, neighbours in structure and some others; about 1.7% of the full set was active somewhere.
# PTHR1 agonist: activates the human parathyroid hormone receptor PTHR1; HEK293 GP2 PTHR1 cells, GloSensor cAMP luminescence, 1 h; 0.075% of 410,000 active; Potency, µM (highest dose often 115 µM), without a hit: at the highest dose activation, most hits filed as activators; further: nearly all actives have a fitted effect of over 55% in size
#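 HEK-293-derived GP2 cells expressing PTHR1 and a GloSensor cAMP reporter, 3,000/well, plated overnight, given luciferin plus IBMX (each 0.5 mM as added) for 1 h at 37 °C, then compound for 1 h at 37 °C. Luminescence was read after 15 min at room temperature.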
# GLP-1R inv ag: inverse agonists of human GLP-1 receptor; 1.6% of 410,000 active; HEK293 GLP-1R CRE-luciferase, luminescence, 24 h; GLP-1R form is constitutively active; P43220; AID 624417; Potency, µM (titrated, usually from 38.3 µM), inactives show top-dose activity change, negative = inhibition, usual class: inhibitors; further: on the % scale 0 is the no-effect control and ±100 the full control effect; nearly all actives have a fitted effect of over 55% in size
# Target sequence (P43220 whole entry, looked up): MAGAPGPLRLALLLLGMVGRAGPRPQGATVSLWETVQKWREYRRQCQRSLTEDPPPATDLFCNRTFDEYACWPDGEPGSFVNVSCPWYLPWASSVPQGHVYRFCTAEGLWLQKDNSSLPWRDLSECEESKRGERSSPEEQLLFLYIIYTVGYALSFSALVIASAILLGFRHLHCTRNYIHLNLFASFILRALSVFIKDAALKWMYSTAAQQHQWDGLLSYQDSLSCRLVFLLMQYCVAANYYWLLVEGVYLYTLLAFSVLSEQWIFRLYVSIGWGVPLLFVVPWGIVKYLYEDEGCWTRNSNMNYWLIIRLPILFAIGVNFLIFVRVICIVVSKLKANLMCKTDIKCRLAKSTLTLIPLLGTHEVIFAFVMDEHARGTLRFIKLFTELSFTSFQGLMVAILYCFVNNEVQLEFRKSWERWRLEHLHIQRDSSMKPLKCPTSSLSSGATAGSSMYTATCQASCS
#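 qHTS in 1536-well format: reporter HEK293 cells expressing constitutive GLP-1R activity in DMEM + 10% Nu serum, 24 hr with compounds at 37 deg C, luminescence read after 12 min with detection reagent.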
# GLP1R cytotox: cytotoxicity in counter-screen for GLP-1R inverse agonists; HEK293 cAMP-luciferase reporter cells, luminescence, 24 h; Potency, µM (series often up to 38.3 µM), inactives show top-dose activity change, negative = inhibition, actives largely listed as inhibitors; 0.13% of 410,000 active;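 further: loss of luciferase light is scored as toxicity; on the % scale 0 is the no-effect control and ±100 the full control effect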
#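 Luminescence readout: signal drop marks cytotoxicity. Plated cells grew 12 h at 37 °C, 5% CO2, received 23 nL compound for 24 h, then got luciferase reagent, read after 12 min at RT.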
# GLP-1R agonist: activates the human GLP-1 receptor; AID 624172; HEK293 GLP-1R CRE-luciferase, luminescence, 4-6 h; cells express a hypersensitive GLP-1R form; Potency, µM (top dose mostly 45.6 µM), for inactives: at the top dose activation, actives largely listed as activators; 0.007% of 380,000 active; further: % of control where 0% means no effect
# An asterisk follows results filed as active; i = inactive; ? = inconclusive; · = no result given; [ ] = dose if it differs, or a comment. The call rests on the fitted dose curve; in most records, active means well fitted curve in the direction sought with a large enough effect; inconclusive means small, poorly fitted or top-dose-only effect, or another doubt; inactive means no such curve, though single readings can be large; an effect the other way counts as inactive or inconclusive. Potency means the concentration at half of the fitted maximal effect.
SMILES,PTHR1 agonist,GLP-1R inv ag,GLP1R cytotox,GLP-1R agonist
CCOC(=O)c1ccc(NC(=O)Cn2cc(C(=O)c3ccc(Cl)cc3)c(=O)c3ccc(C)nc32)cc1,i,-6.4%,1.1%,·
COc1ccc(-c2[nH]c(-c3ccc(F)cc3)nc2SCC(=O)Nc2ccc(OC)c(OC)c2)cc1,-43.6%,?,-32.6%,·
COc1ccc(OC)c(-c2nc(C(=O)NC3CCN(Cc4ccccc4)CC3)cc3c2[nH]c2ccccc23)c1,-26.7%,10µM*,-3.5%,10.9%
Fc1ccc(N/N=C/c2ccncc2)c(F)c1,-15.5%,1.41µM*,-15.1%,10.2%
CCCCNc1c(-c2cccc(-c3ccc(OC)cc3)c2)nc2ccc(C)cn12,-94.9%,?,?,-9.7%
Clc1cccc(-n2cc(-c3ccccc3)c3c(NC4CCCC4)ncnc32)c1,-19.1%,-0.9%,1.3%,·
CCCCN(S(=O)(=O)c1ccccc1)S(=O)(=O)c1ccccc1,-17.7%,10µM*,-5.1%,17.9%
Clc1ccc(-c2cc(CN3CCOCC3)no2)cc1,-21.1%,-14.0%,1.0%,13.2%
Cc1nn(-c2ccccc2)c2sc(C(=O)Nc3cccc(O)c3)cc12,i,?,-30.3%,·
CCOC(=O)Cc1csc(SCC(=O)Nc2cc(Cl)ccc2Oc2ccccc2)n1,-43.6%,10µM*,26.1%,-2.4%
CCn1c(-c2csc(-c3ccccc3)n2)n[nH]c1=S,15.7%[57.5 µM],?,?,-0.2%
CCOC(=O)CSc1cccc2cccnc12,i,?,3.55µM*,-34.9%
O=C(c1ccc(Cl)cc1)N(Cc1ccco1)Cc1ccco1,10.0%,-29.9%,3.5%,·
CCc1c(C)sc2c1CCN(C(=O)Nc1cc(Cl)c(OC)cc1OC)C2c1ccccc1 (stereo unspecified),i,-64.9%,15.0%,·
COc1ccc(C2c3c(n(C)c4ccccc34)C(=O)N2CC(=O)Nc2ccccc2F)cc1 (stereo unspecified),?,?,-33.7%,·
CCOc1ccc(Nc2nc(N)c3ccccc3n2)cc1,-35.8%,2.24µM*,-31.7%,-4.7%
O=C(Nc1cccc(-c2csc(Nc3ccccc3)n2)c1)c1ccccc1,-66.5%,8.91µM*,-27.4%,-5.4%
COc1ccc(CCCc2nnc(SCC(=O)Nc3cc(F)ccc3C)o2)cc1,-13.2%,1.8%,-3.1%,·
CC(C)NCCCCOc1cccc(Br)c1,-2.6%,7.94µM*,-0.7%,-1.0%
CCOc1ccc(NC(=O)CN(C)C(=O)CCCOc2ccc(Br)cc2)cc1OCC,-3.2%,10µM*,3.3%,7.6%
COc1ccccc1C(=O)N1CCC(c2c[nH]c3ccccc23)(c2c[nH]c3ccccc23)CC1,-2.4%,?,3.9%,·
Cc1cccc(-n2c(SCC(=O)c3ccccc3)nnc2-c2ccc(Br)cc2)c1,-11.6%,7.6%,0.8%,·
Cc1ccc(C2=NNC(c3ccc(Cl)cc3)=Nc3ccccc32)o1,-19.5%,7.94µM*,-26.3%,3.5%
Cc1cccc(C2=NN(c3ccccc3)[C@H](CO)[C@H]2c2ccc(Cl)cc2)c1,-22.7%,10µM*,192.5%,-3.8%
Cc1cc(N/N=C/c2ccc(F)cc2)nc(NCc2ccccc2)n1,-0.2%,?,?,5.2%
SMILES,PTHR1 agonist,GLP-1R inv ag,GLP1R cytotox,GLP-1R agonist
COc1ccc(C2N=C(N)Nc3nc4ccccc4n32)cc1 (stereo unspecified),50.1µM*,4.4%,10.2%,·
O=S(=O)(Nc1cccc(-c2ccc(N3CCCCC3)nn2)c1)c1cccs1,-25.6%,-16.3%,-13.6%,·
Cc1ccc(CNC(=O)c2ccc(N3CCCC3)c(NC(=O)Nc3ccc(C)cc3)c2)cc1,i,4.8%,7.0%,·
CC[C@@H]1C(c2ccc(F)cc2)=NN(c2ccc(Br)cc2)[C@H]1C(=O)N1CCOC1=O,-25.1%,10µM*,7.1%,4.3%
Cc1cccc(C2=NN(c3ccc(Br)cc3)[C@@H](C(=O)N3CCOC3=O)[C@@H]2c2ccc(F)cc2)c1,i,8.91µM*,62.3%,-2.9%
Cc1ccc(C(CNC(=O)Nc2ccc(Cl)cc2)N2CCN(C)CC2)cc1 (stereo unspecified),2.3%,8.91µM*,-0.2%,-6.2%
C[C@H](OC(=O)N1CCN(C(c2ccccc2)c2ccccc2)CC1)[C@@H]1O[C@@]2(C)CCC[C@H]1O2,-23.4%,10µM*,32.7%,15.8%
COc1ccc(CN2CCC(CNS(=O)(=O)c3cccc(C(F)(F)F)c3)CC2)cc1,-66.1%,11.2µM*,-28.4%,5.5%
COc1ccc(N2CCN(CCNC(=O)Nc3ccc(C)c(Cl)c3)CC2)cc1,-64.4%,2.82µM*,1.4%,-0.3%
COCCN1CN(S(=O)(=O)c2ccccc2)c2nc3ccccc3nc21,-2.8%[57.5 µM],6.7%,0.8%,4.6%
CSc1ccccc1NC(=O)CO/N=C(\C)c1cc2ccccc2o1,?,?,29.3%,10.6%
COc1cccc(/C=N/NC(=O)Cn2nc(C)c([N+](=O)[O-])c2C)c1O,-6.9%,-17.0%,15.0%[1.53 µM],-10.6%
CC(C)CCn1c(=O)c2cccnc2n(CC(=O)Nc2ccccc2F)c1=O,-4.9%,-7.6%,-8.8%,·
COc1cc(NC(=O)N2CCc3nc(Nc4cc(Cl)cc(Cl)c4)ncc3C2)cc(OC)c1OC,-67.7%,10µM*,?,-1.6%
O=C(CN1CCCC1)N/N=C/c1c(O)ccc2ccccc12,-4.1%,2.82µM*,4.3%,-5.9%
CCOc1cc(CNCCSc2nnnn2-c2ccccc2)cc(Cl)c1OC,-15.3%,?,0.0%,·
NC(=O)C(c1ccc(F)cc1)c1ccc(C(=O)c2ccccc2)cc1 (stereo unspecified),-19.7%,?,-6.8%,-1.4%
CSc1ccc(Cl)c(C(=O)Nc2ccc(Cl)cn2)c1,-25.4%,?,-18.5%,7.4%
COc1ccc(CCNC(=O)c2ccc3c(c2)c(C)c(C)n3Cc2ccc(F)cc2)c(OC)c1OC,-0.9%,?,1.1%,·
Cc1ccccc1CN(C)C(C)C(=O)Nc1ccccc1F (stereo unspecified),-33.0%,8.91µM*,0.4%,13.9%
CCc1ccc2oc(C(=O)Nc3cc(Cl)ccc3OC)cc(=O)c2c1,-9.1%,-3.5%,8.2%,·
CCN(CC(=O)Nc1c(F)cccc1F)C(=O)c1cc(-c2cccs2)nn1-c1ccccc1,-12.2%,10µM*,?,-17.2%
O=C(NN=Cc1c(O)ccc2ccccc12)C1CC1,-3.4%,?,-18.6%,-1.1%
CCC1CCc2sc(C(=O)N(C)CC(=O)Nc3cccc(OC)c3)cc2C1 (stereo unspecified),i,?,-26.6%,-0.7%
COc1ccc(/C=C(/C(=O)NCc2ccccc2)c2ccccc2)cc1,i,25.1µM*,-15.1%,0.6%
Cc1ccc(-n2c(C)c(C)c3c(NCCN(C)C)ncnc32)cc1,-20.8%,10µM*,-2.5%,-2.8%
COc1ccc(CNC(=O)Cc2c(C)c3c(cc(C)c4c(C)c(C)oc43)oc2=O)cc1OC,i,2.2%,-4.3%,·
